# Article PMC4336329 (PLoS ONE, 2015)
# Hit rate of the full screen: of about 310,000 compounds, about 2,200 (0.71%) showed an effect of 50% or more. Effects have a minus sign here. This is one part of a sample in which strong results are shown more often than they occur.
# Target: human ether-à-go-go-related gene (hERG) potassium channel (human, UniProt Q12809)
# Test: primary screen, population patch clamp on CHO cells stably expressing hERG; higher = less effect of the substance
# Chain of human ether-à-go-go-related gene (hERG) potassium channel (Q12809 whole entry, looked up): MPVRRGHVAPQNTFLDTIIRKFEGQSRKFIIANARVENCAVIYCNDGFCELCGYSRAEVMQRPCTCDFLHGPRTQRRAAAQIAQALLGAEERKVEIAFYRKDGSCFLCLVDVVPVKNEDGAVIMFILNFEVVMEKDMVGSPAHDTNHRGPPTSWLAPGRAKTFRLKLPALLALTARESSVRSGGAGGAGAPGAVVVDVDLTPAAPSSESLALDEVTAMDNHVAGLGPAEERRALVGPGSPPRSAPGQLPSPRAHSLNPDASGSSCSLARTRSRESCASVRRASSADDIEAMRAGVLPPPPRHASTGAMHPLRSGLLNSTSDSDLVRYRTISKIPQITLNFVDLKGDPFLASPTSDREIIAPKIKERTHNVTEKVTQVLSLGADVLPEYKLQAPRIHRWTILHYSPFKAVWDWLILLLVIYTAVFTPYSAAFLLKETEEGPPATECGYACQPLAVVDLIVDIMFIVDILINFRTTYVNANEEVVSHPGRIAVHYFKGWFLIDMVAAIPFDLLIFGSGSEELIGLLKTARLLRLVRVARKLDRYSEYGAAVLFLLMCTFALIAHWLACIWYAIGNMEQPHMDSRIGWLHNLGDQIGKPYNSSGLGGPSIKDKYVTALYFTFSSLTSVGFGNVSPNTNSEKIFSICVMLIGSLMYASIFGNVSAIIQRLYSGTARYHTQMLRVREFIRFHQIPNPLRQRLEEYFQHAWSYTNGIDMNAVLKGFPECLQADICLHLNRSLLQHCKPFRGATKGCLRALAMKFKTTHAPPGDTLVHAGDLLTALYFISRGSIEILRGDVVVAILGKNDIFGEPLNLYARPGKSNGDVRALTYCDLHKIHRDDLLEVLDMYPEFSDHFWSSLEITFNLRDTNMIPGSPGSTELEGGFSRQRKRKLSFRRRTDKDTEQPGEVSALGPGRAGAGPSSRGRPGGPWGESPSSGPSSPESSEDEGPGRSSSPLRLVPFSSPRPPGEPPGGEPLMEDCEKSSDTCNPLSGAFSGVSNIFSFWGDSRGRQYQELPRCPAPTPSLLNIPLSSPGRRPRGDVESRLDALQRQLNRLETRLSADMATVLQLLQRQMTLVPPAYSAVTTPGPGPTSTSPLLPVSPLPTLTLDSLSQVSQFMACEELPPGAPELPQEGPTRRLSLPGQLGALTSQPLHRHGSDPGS
row,SMILES,"hERG current change (%, negative = inhibition) at 1uM [%]"
1,CCCCNC(=S)Nc1ccc2nc3n(c(=O)c2c1)CCCCC3,-24.7
2,COc1ccc(C(=O)N2CCN(Cc3ccccc3[N+](=O)[O-])CC2)cc1.O=C(O)C(=O)O,-20.9
3,Clc1ccc(CSc2nnc(-c3cccnc3)n2Cc2ccco2)c(Cl)c1,-42.3
4,Clc1ccc(/C=N/Nc2nnc(-c3ncc[nH]3)c3ccccc23)cc1,4.89
5,CN(C)S(=O)(=O)N1CCC(Oc2cccc(C(=O)NC3CCCCC3)c2)CC1,2.87
6,CCn1c2nc(SCCN3CCOCC3)nnc2c2cc(C)cc(C)c21,-69.2
7,COC(C[C@@H]1O[C@@H]1[C@H](O)COCc1ccccc1)OC,10.5
8,O=[N+]([O-])c1ccc(NC2CCN(Cc3ccccc3)CC2)c([N+](=O)[O-])c1,-60
9,Cc1nc2c(n1C1CCCCC1)C(=O)c1ccccc1C2=O,19.1
10,Cc1ccc(Cn2cnc3ccccc32)cc1,13
11,CCOCCCn1c(=NC(=O)c2cccs2)c(C#N)cc2c(=O)n3ccccc3nc21,-49.3
12,CCCCn1c(N)c(N(CCC(C)C)C(=O)C2=COCCO2)c(=O)[nH]c1=O,5.25
13,Cc1c(O[C@@H]2O[C@H](CO)[C@@H](O)[C@H](O)[C@H]2O)ccc2c1oc(=O)c1ccccc12,16.9
14,OCCC1CN(Cc2cccn2-c2nccs2)CCN1CCc1ccccc1 (stereo not drawn),-57.1
15,COC(=O)c1cc(S(=O)(=O)NCC2CCN(Cc3cccc(Cl)c3)CC2)c[nH]1,5.82
16,Cc1ccc(CS(=O)(=O)CCC(=O)NCCC(C)C)cc1,6.06
17,C=CCn1c(SCCN2CCCC2)nc2c([nH]c3ccccc32)c1=O,-63.9
18,O=C(COC(=O)CC(c1ccccc1)c1ccccc1)Nc1ccc(F)c(F)c1,1.93
19,COCCn1c(=O)c2c(nc3n2CC(C)CN3CCc2ccccc2)n(C)c1=O (stereo not drawn),-9.39
20,CCN(CC)CCn1c(NS(=O)(=O)c2ccc(Cl)cc2)nc2ccccc21.Cl,-69
21,COc1ccc(-c2cc3ccccc3n2CC(O)CN2CCC(C)CC2)cc1.O=C(O)C(=O)O (stereo not drawn),-49.8

row,SMILES,"hERG current change (%, negative = inhibition) at 1uM [%]"
1,O=C(c1cccc([N+](=O)[O-])c1)N1CCN(c2ccc(Cl)cc2)CC1,2.13
2,CCCCN(CCCC)c1nc(-c2ccncc2)nc2ccccc12,12
3,CCCNC(=O)c1cc(S(=O)(=O)N2CCCCC2)ccc1N1CCOCC1,-9.91
4,Cc1ccc2nc3c(cc(C(=O)NCCN4CCOCC4)c(=N)n3CCCN3CCOCC3)c(=O)n2c1,5.89
5,CC(C)N(C)NC(=S)Nc1ccccc1,8.22
6,COc1ccc(CNC(=O)c2cc(COc3c(F)cccc3F)on2)cc1OC,7.12
7,C=CCn1c(SCC(=O)Nc2ccc(C(=O)OC(C)C)cc2)nnc1-c1cccs1,9.31
8,COc1ccc(CCN(C)Cc2ccc(OCc3ccccc3)c(OC)c2)cc1OC,-42.9
9,CN(C)c1ccc(CNc2nc(-c3ccccc3)nn2S(C)(=O)=O)cc1,14.6
10,CCCCN(C)Cc1c(O)ccc2c(-c3ccccc3)cc(=O)oc12,-4.52
11,COc1ccc(CC2(CO)CCN(C(C)COc3ccccc3)CC2)cc1 (stereo not drawn),-68.4
12,Cc1ccc(Sc2ncccc2C(=O)O)cc1C,15.6
13,CC(=O)c1cccc(Nc2cc(C)nc3ccc(C)cc23)c1.Cl,-13.7
14,O=C(CSc1nc2ccccc2c(=O)n1Cc1ccco1)N1CCCCCC1,-82.8
15,O=[N+]([O-])c1ccc(OCCCCCN2CCOCC2)cc1,-24.9
16,CCC(Sc1nc(N)c(NC(=O)c2ccc(OC)c(OC)c2)c(=O)[nH]1)C(=O)OC (stereo not drawn),-5.41
17,CC1CCN(CCCNC(=O)C2CCC(CNS(=O)(=O)c3ccccc3)CC2)CC1 (stereo not drawn),16.3
18,COc1cc(O)c(C(CCN2CCCCC2)c2ccc(N(C)C)cc2)c(OC)c1 (stereo not drawn),10.3
19,COc1ccc(C(c2sc3nc(C)nn3c2O)N2CCN(Cc3ccccc3)CC2)cc1OC (stereo not drawn),3.82
20,CSc1ccc(CN2CCC(n3nccc3NC(=O)c3ccccc3C)CC2)cc1,-83.8
21,CCCOC1OC(=O)c2c1ccc(OC)c2OC (stereo not drawn),11.9
